# Assay results taken from article PMC7862700, “An all-to-all approach to the identification of sequence-specific readers for epigenetic DNA modifications on cytosine”.
# How the values were obtained:
# Assay in all cases: DAPPL (digital affinity profiling via proximity ligation, sequencing); 10 mM Tris-HCl pH 7.5, 50 mM NaCl, 1 mM DTT, 4% glycerol, room temperature, 30 min; GST-TFs on glutathione beads, 16-mer random dsDNA library, 0.1% formaldehyde crosslink after washing; high values mean tight binding
# Settings in all cases: protein: recombinant; tags: N-terminal GST; dsDNA, one strand shown
# FLI1 = molecular target: T1, FLI1 (Homo sapiens, UniProt Q01543 1-452)
# T1 sequence: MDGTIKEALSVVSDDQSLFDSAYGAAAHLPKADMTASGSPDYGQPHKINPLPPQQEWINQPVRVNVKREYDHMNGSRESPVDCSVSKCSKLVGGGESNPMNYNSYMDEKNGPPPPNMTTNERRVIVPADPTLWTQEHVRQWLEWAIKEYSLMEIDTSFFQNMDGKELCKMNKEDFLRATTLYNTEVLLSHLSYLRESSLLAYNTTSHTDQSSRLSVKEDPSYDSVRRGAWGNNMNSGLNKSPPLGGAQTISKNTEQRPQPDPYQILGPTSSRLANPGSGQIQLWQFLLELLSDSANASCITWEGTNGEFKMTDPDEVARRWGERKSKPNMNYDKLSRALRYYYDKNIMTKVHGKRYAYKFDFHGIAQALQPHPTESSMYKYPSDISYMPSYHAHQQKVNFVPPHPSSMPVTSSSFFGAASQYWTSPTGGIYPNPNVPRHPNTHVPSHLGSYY
# Summary of the method: (§1)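 Human transcription factors carrying a GST fusion were produced in yeast, bound to glutathione beads, tagged with DNA barcodes and pooled together with a tag-only sample. Each pool was held with 200 nmole of a random double-stranded 16-mer DNA library in Tris/NaCl/DTT/glycerol buffer for 30 min at room temperature, then washed, crosslinked in 0.1% formaldehyde, proximity-ligated with BsaI/T4 ligase (1 h, 37 °C), PCR-amplified and sequenced on an Illumina NextSeq500. Binding signal is the read frequency of each hexamer for a given factor divided by its frequency in the tag-only sample.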
# ELK1 = molecular target: T2, ELK1 (Homo sapiens, UniProt P19419 1-428)
# T2 sequence: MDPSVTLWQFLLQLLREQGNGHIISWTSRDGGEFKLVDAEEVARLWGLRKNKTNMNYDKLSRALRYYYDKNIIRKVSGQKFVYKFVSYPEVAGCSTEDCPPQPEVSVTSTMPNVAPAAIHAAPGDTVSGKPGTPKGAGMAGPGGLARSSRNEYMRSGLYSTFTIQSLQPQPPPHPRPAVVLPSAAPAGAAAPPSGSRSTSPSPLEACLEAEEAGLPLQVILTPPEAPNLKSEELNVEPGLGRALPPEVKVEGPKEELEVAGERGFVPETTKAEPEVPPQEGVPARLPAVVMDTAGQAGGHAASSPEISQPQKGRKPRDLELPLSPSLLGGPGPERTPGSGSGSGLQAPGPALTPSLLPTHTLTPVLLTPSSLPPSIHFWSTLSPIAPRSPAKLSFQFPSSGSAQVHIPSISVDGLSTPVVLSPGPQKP
# Summary of the method: as §1
# GABPA = molecular target: T3, GABPA (Homo sapiens, UniProt Q06546 1-454)
# T3 sequence: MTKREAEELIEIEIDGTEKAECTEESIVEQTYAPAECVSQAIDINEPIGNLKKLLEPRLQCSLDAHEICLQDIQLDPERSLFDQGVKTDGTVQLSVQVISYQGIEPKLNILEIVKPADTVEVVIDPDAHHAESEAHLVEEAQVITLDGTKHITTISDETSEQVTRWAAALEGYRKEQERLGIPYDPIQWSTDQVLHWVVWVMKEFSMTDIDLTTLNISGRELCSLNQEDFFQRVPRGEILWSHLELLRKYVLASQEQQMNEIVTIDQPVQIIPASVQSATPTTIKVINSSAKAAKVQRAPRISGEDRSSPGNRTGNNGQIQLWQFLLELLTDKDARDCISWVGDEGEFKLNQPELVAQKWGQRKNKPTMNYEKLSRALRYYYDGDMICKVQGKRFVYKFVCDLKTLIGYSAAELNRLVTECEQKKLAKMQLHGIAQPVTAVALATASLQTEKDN
# Summary of the method: as §1
# ERG = molecular target: T4, ERG (Homo sapiens, UniProt P11308 1-479)
# T4 sequence: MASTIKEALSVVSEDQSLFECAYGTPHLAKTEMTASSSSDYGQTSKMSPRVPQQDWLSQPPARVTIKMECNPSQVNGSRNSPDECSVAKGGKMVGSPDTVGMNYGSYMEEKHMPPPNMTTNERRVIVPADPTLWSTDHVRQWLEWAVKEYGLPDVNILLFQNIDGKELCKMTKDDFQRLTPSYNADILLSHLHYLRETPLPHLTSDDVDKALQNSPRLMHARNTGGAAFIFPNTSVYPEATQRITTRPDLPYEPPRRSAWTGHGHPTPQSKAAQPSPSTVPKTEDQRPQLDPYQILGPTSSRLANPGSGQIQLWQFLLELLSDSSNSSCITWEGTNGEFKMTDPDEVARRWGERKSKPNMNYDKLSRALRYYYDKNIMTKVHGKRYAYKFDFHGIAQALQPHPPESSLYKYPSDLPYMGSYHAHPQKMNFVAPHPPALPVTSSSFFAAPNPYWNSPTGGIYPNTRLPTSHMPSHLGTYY
# Summary of the method: as §1
# ELF1 = ELF1 (Homo sapiens, UniProt P32519 1-619)
# Chain of ELF1 (P32519 whole entry): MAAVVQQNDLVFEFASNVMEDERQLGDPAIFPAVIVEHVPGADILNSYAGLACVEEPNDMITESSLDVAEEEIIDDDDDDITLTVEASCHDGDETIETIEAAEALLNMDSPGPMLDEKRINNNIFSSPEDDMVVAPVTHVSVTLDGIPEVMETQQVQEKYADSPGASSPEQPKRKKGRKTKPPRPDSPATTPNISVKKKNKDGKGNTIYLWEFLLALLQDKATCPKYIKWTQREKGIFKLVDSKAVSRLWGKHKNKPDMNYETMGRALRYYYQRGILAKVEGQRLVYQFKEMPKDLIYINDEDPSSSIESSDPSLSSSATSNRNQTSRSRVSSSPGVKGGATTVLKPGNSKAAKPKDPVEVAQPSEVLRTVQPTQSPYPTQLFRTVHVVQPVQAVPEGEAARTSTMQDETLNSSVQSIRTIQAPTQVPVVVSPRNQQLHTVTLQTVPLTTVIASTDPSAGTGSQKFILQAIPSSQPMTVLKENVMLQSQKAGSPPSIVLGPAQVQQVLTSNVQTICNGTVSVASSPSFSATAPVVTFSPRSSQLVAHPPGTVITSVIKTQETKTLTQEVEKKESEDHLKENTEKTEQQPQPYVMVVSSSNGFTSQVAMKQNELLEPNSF
# Summary of the method: as §1
# EHF = molecular target: T5, EHF (Homo sapiens, UniProt Q9NZC4 1-300)
# T5 sequence: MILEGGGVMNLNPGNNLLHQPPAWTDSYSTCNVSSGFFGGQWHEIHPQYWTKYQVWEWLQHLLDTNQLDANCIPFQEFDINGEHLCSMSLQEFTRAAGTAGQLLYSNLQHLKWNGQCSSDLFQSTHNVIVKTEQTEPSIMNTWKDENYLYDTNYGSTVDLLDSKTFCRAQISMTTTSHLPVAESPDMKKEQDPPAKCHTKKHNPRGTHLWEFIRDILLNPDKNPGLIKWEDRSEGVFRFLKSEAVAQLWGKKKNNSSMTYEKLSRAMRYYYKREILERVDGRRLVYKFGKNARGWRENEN
# Summary of the method: as §1
# SPI1 = SPI1 (Homo sapiens, UniProt P17947 1-270)
# Summary of the method: as §1
# SPIB = SPIB (Homo sapiens, UniProt Q01892 1-262)
# Chain of SPIB (Q01892 whole entry): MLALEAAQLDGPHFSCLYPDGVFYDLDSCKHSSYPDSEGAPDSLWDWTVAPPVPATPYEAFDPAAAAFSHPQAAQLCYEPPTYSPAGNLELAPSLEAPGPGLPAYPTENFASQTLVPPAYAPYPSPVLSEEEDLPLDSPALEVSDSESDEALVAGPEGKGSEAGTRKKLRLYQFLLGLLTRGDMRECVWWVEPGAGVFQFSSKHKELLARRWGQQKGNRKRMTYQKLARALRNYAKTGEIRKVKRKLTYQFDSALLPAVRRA
# Summary of the method: as §1
# ELK3 = molecular target: T6, ELK3 (Homo sapiens, UniProt P41970 1-407)
# T6 sequence: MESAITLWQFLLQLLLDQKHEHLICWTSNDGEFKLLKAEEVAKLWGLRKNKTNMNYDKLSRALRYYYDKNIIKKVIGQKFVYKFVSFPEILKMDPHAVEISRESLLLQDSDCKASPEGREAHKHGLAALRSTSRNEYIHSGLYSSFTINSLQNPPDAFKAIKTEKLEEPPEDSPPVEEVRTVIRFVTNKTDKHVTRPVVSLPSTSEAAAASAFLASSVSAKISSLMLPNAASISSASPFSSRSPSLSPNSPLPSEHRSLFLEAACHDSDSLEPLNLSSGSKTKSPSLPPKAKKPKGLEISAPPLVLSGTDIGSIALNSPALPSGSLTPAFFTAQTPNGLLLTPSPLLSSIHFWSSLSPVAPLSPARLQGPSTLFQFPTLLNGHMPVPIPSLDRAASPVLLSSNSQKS
# Summary of the method: as §1
# FEV = molecular target: T7, FEV (Homo sapiens, UniProt Q99581 1-238)
# T7 sequence: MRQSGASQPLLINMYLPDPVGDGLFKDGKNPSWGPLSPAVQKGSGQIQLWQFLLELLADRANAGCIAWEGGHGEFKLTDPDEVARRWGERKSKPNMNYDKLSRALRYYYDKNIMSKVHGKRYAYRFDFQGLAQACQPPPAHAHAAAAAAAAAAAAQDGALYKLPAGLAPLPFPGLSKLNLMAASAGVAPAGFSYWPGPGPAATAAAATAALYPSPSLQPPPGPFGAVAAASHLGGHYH
# Summary of the method: as §1
# ETV5 = ETV5 (Homo sapiens, UniProt P41161 1-510)
# Chain of ETV5 (P41161 whole entry): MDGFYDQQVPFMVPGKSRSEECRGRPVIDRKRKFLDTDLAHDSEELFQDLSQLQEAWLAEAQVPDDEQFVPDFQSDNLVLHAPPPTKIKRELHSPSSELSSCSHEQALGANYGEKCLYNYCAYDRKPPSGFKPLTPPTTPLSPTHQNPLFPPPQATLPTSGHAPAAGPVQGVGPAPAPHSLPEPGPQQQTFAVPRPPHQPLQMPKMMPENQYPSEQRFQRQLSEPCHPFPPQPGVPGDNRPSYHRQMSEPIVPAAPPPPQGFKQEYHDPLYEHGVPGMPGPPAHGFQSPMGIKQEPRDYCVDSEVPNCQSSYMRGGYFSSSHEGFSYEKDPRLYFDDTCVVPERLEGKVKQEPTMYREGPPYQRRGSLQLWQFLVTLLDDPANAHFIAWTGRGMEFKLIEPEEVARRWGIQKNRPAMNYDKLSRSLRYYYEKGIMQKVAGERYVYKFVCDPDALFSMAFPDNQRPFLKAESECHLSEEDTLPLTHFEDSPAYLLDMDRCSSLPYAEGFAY
# Summary of the method: as §1
# SPIC = molecular target: T8, SPIC (Homo sapiens, UniProt Q8N5J4 1-248)
# T8 sequence: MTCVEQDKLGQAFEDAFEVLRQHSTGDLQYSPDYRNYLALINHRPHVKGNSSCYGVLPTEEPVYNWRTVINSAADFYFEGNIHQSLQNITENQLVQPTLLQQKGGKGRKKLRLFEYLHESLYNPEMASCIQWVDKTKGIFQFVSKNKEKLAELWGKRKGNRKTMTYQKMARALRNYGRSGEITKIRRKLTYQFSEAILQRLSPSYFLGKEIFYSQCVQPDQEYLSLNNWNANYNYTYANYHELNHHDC
# Summary of the method: as §1
# ELF4 = ELF4 (Homo sapiens, UniProt Q99607 1-663)
# Chain of ELF4 (Q99607 whole entry): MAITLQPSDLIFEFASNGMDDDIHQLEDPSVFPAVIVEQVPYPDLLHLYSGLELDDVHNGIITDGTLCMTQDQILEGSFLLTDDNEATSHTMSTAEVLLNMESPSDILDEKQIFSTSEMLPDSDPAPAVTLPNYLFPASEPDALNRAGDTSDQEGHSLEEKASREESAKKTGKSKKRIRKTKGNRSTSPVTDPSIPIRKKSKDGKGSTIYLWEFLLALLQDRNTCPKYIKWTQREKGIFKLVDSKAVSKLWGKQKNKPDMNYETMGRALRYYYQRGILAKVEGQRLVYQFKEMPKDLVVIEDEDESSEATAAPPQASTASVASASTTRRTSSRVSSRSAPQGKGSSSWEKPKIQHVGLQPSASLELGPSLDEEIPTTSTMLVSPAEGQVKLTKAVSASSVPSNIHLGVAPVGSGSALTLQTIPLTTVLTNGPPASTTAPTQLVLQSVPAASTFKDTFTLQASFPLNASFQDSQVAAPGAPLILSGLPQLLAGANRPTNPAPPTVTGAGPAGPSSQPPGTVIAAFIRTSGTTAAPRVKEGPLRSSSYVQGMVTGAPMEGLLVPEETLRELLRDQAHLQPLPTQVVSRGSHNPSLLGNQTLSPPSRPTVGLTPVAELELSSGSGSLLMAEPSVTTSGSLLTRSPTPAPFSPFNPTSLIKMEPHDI
# Summary of the method: as §1
# ELK4 = molecular target: T9, ELK4 (Homo sapiens, UniProt P28324-2 1-405)
# T9 sequence: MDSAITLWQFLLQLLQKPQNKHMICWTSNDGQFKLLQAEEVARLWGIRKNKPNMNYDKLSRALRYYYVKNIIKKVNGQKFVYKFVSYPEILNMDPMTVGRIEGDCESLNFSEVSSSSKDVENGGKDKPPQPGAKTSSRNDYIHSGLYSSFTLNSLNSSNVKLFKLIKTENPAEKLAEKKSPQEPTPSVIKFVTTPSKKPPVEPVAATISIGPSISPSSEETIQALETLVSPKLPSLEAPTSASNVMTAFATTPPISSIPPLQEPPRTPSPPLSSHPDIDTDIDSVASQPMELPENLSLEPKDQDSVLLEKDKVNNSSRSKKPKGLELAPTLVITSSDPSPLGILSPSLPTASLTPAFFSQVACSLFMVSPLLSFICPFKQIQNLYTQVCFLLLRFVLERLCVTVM
# Summary of the method: as §1
# ELF3 = molecular target: T10, ELF3 (Homo sapiens, UniProt P78545 1-371)
# T10 sequence: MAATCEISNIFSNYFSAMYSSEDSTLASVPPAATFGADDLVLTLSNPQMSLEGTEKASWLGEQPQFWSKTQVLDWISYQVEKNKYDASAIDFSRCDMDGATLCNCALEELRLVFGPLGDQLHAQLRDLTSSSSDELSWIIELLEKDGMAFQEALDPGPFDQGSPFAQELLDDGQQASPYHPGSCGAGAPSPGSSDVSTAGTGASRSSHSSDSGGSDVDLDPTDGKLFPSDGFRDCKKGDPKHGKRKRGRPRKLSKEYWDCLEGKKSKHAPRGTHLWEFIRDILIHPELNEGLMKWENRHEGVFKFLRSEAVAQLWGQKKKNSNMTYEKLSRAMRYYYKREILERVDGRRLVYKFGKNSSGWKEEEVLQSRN
# Summary of the method: as §1
# CRX = CRX (Homo sapiens, UniProt O43186 1-299)
# Chain of CRX (O43186 whole entry): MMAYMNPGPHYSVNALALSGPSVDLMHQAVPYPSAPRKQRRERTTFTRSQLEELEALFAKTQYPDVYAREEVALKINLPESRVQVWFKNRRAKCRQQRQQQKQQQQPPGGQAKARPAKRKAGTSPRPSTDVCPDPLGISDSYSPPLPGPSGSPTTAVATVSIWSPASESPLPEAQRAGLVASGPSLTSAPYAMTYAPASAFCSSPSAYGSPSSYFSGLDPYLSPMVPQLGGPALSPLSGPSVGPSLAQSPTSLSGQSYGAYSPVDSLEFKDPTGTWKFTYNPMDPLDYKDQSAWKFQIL
# Summary of the method: as §1
# ETV1 = ETV1 (Homo sapiens, UniProt P50549 1-477)
# Chain of ETV1 (P50549 whole entry): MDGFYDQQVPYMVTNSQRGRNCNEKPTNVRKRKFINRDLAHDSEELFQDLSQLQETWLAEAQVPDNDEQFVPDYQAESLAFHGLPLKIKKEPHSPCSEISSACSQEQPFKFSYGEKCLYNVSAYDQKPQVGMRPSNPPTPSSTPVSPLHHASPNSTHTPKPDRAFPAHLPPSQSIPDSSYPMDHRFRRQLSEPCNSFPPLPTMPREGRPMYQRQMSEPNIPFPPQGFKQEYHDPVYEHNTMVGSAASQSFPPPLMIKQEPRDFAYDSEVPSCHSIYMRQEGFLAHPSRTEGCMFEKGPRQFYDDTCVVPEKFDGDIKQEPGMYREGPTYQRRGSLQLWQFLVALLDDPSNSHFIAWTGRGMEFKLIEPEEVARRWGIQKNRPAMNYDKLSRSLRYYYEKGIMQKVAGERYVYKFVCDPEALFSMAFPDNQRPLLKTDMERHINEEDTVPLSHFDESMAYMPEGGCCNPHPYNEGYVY
# Summary of the method: as §1
# ETV2 = molecular target: T11, ETV2 (Homo sapiens, UniProt O00321 1-342)
# T11 sequence: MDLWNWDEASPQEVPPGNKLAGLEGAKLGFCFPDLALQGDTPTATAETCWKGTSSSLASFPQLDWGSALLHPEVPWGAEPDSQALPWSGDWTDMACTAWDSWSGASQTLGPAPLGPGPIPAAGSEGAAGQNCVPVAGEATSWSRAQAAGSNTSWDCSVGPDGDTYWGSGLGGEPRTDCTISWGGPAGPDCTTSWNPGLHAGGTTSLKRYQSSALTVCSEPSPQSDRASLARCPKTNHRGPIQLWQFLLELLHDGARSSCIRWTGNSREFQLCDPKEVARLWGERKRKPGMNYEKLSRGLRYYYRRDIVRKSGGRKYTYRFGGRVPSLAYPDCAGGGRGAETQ
# Summary of the method: as §1
Sequence,binding signal (FLI1),binding signal (ELK1),binding signal (GABPA),binding signal (ERG),binding signal (ELF1),binding signal (EHF),binding signal (SPI1),binding signal (SPIB),binding signal (ELK3),binding signal (FEV),binding signal (ETV5),binding signal (SPIC),binding signal (ELF4),binding signal (ELK4),binding signal (ELF3),binding signal (CRX),binding signal (ETV1),binding signal (ETV2)
ATGTTG,"1.31 fold enrichment (6-mer frequency, TF over GST control)","1.26 fold enrichment (6-mer frequency, TF over GST control)","1.22 fold enrichment (6-mer frequency, TF over GST control)","1.26 fold enrichment (6-mer frequency, TF over GST control)","1.35 fold enrichment (6-mer frequency, TF over GST control)","1.21 fold enrichment (6-mer frequency, TF over GST control)","1.3 fold enrichment (6-mer frequency, TF over GST control)","1.18 fold enrichment (6-mer frequency, TF over GST control)","1.21 fold enrichment (6-mer frequency, TF over GST control)","1.21 fold enrichment (6-mer frequency, TF over GST control)","1.3 fold enrichment (6-mer frequency, TF over GST control)","1.1 fold enrichment (6-mer frequency, TF over GST control)","1.2 fold enrichment (6-mer frequency, TF over GST control)","1.25 fold enrichment (6-mer frequency, TF over GST control)","1.11 fold enrichment (6-mer frequency, TF over GST control)","1.04 fold enrichment (6-mer frequency, TF over GST control)","1.32 fold enrichment (6-mer frequency, TF over GST control)",
GCGCCC,"1.07 fold enrichment (6-mer frequency, TF over GST control)","1.1 fold enrichment (6-mer frequency, TF over GST control)","1.11 fold enrichment (6-mer frequency, TF over GST control)","1.13 fold enrichment (6-mer frequency, TF over GST control)","1.11 fold enrichment (6-mer frequency, TF over GST control)","1.03 fold enrichment (6-mer frequency, TF over GST control)",,"1.09 fold enrichment (6-mer frequency, TF over GST control)","1.18 fold enrichment (6-mer frequency, TF over GST control)","1.08 fold enrichment (6-mer frequency, TF over GST control)","1.04 fold enrichment (6-mer frequency, TF over GST control)","1.01 fold enrichment (6-mer frequency, TF over GST control)","1.19 fold enrichment (6-mer frequency, TF over GST control)","1.02 fold enrichment (6-mer frequency, TF over GST control)",,,"1.05 fold enrichment (6-mer frequency, TF over GST control)","1.02 fold enrichment (6-mer frequency, TF over GST control)"
